TGFb SMAD3 inh: TGF-b pathway inhibition | actives 1.2% (n = 410,000) | HepG2 CAGA-GFP TGF-b/SMAD3 reporter, GFP fluorescence, 18 h; TGF-beta stimulated, 500 pg/mL final | Potency, µM (highest dose often 46.1 µM), for inactives: at the top dose activity, negative = inhibition, usual class: inhibitors | AID 588855; further: potency means the concentration at half of the fitted maximal effect; on the % scale 0 is the no-effect control and ±100 the full control effect; nearly all actives have a fitted effect of over 65% in size
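Inhibition of TGF-beta-driven CAGA-GFP reporter expression in HEPG2 cells is measured by cellular GFP fluorescence after 18 h stimulation with 500 pg/mL recombinant TGF-beta in 1% FBS medium at 37 degrees C.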
HepG2 tox: counter-screen for TGF-b inhibitors: cytotoxicity in HepG2 cells; HepG2 CAGA-GFP viability, ATP luminescence, 18 h; actives 0.76% (n = 410,000); Potency, µM (doses to about 46.1 µM), for inactives: top-dose activity change, negative = cytotoxicity, usual class: cytotoxic; further: potency means the concentration at half of the fitted maximal effect
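CellTiter-Glo luminescence gave cytotoxicity after 18 hours at 37 degrees C. The cells were HepG2 CAGA-GFP in 1% FBS DMEM, stimulated with 500 pg/mL TGF-beta after compound addition. %Activity was normalised to no-cell wells (complete cell-killing) and DMSO (no toxicity), and curves were fitted and classified.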
TDP1 cell CPT: DT40-hTDP1 cell growth loss with CPT; chicken DT40 Tdp1-/-;hTDP1 cells + 20 nM CPT, ATP luminescence, 48 h; Potency, µM (titrated, usually from 46.2 µM), for the others: at the top dose activity change, negative = growth inhibition, usual class: inhibitors; actives 12% (n = 420,000); further: potency means the concentration at half of the fitted maximal effect; on the % scale 0 is the no-effect control and ±100 the full control effect; nearly all actives have a fitted effect of over 55% in size
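Chicken DT40 Tdp1-/- cells complemented with human TDP1, 400 cells/well, exposed to compounds plus 20 nM camptothecin for at least 48 h at 37 C; viability read as ATP content by CellTiter-Glo luminescence.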
IL-1B inflam inh: inflammasome signaling inhibition, IL-1 beta readout; THP-1 LPS/ATP IL-1B secretion, AlphaLISA, 16 h; stronger effect = lower value; activity change, % at 57.5 µM; actives 4.7% (n = 360,000); AID 743279; in the data active means activity change below about -50%; inconclusive means mostly about -30% to -49%; further: on the % scale 0 is the no-effect control and ±100 the full control effect
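Secreted IL-1B measured by AlphaLISA bead assay after 16 h compound exposure of THP-1 cells; compounds (final up to 57.5 uM) added 1 h before LPS (250 ng/mL) and ATP (1.25 mM) stimulation; lower signal means less secretion.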
TDP1 cell noCPT: qHTS for Inhibitors of human tyrosyl-DNA phosphodiesterase 1 (TDP1): qHTS in cells in absence of CPT. DT40 Tdp1-/- hTDP1 cells, no CPT, ATP luminescence, 48 h. Potency, µM (top dose mostly 46.2 µM), inactives show top-dose activity change, negative = growth inhibition, usual class: inhibitors. actives 15% (n = 420,000). AID 686978, 2013; further: potency means the concentration at half of the fitted maximal effect; on the % scale 0 is the no-effect control and ±100 the full control effect; nearly all actives have a fitted effect of over 55% in size
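Growth kinetics read by CellTiter-Glo luminescence after ≥48 hr at 37 °C. Cells: DT40 Tdp1-/- stably carrying human TDP1, 400 per well, compound exposure in the absence of CPT (DMSO vehicle).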
TDP1 block: blocks human tyrosyl-DNA phosphodiesterase 1. recombinant TDP1, AlphaScreen DNA substrate cleavage. Potency, µM (highest dose often 130 µM), inactives show top-dose activity change, negative = inhibition, usual class: inhibitors. actives 0.28% (n = 350,000); further: potency means the concentration at half of the fitted maximal effect; on the % scale 0 is the no-effect control and ±100 the full control effect; nearly all actives have a fitted effect of over 40% in size
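Recombinant E. coli-expressed Tdp1 (1 nM) preincubated with compound 15 min at RT, then 5'-biotin/3'-phosphotyrosine-FITC DNA substrate (15 nM) added for 5 min. AlphaScreen beads (10 ug/ml) added, 10 min RT; tyrosine-FITC cleavage read as signal loss.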
Active calls of the source: *; [ ] = remark or other dose. An excerpt weighted towards active compounds, which were near 18% of everything screened. Unless noted, the call rests on the fitted dose curve; in most records, active means well fitted curve in the direction sought with a large enough effect; inconclusive means small, poorly fitted or top-dose-only effect, or another doubt; inactive means no such curve, though single readings can be large; an effect the other way counts as inactive or inconclusive.

For COc1cccc(NC(=O)CSC2=Nc3ccccc3N=C(c3ccc(F)cc3)C2)c1 the results were TGFb SMAD3 inh -23%, HepG2 tox 2%, TDP1 cell CPT 18µM*, TDP1 cell noCPT inconclusive and TDP1 block 7%.
COc1ccccc1CNC(=O)Cc1csc(NC(=O)Nc2ccccc2OC)n1 was read as TGFb SMAD3 inh -12%, HepG2 tox -43%, TDP1 cell CPT 16µM*, IL-1B inflam inh 2, TDP1 cell noCPT 23µM* and TDP1 block 0%.
For Cc1cccc(C2=N[C@@H](CC(C)C)CO2)c1 the results were TDP1 block 5%[234 µM].
`Cc1cc(CN(C)C(=O)c2ccc3nc(Cc4ccccc4F)oc3c2)on1` gave TGFb SMAD3 inh -15%, HepG2 tox -26%, TDP1 cell CPT inconclusive, IL-1B inflam inh -81*, TDP1 cell noCPT inconclusive and TDP1 block 0%.
For NS(=O)(=O)c1ccc(CCNC(=O)c2ccc(Cl)nc2)cc1 the results were TGFb SMAD3 inh -4%, HepG2 tox -21%, TDP1 cell CPT -4%, IL-1B inflam inh 28 and TDP1 cell noCPT 1%.
Screening Cc1ccc2cc(C#N)c(N3CCN(C(=O)c4ccccc4)CC3)nc2c1 returned TGFb SMAD3 inh inconclusive, HepG2 tox -8%, TDP1 cell CPT 21µM*, IL-1B inflam inh inconclusive, TDP1 cell noCPT 10µM* and TDP1 block -6%.
`Cc1cccc(NC(=O)CC2C(=O)OCCN2Cc2ccccc2)c1` (stereo not drawn) gave TGFb SMAD3 inh -21%, HepG2 tox -40%, TDP1 cell CPT -24%, TDP1 cell noCPT -26% and TDP1 block 3%.
Screening COc1ccc(S(=O)(=O)c2cn(Cc3ccccc3)c3ccc(OC)cc3c2=O)cc1 returned TGFb SMAD3 inh inconclusive, HepG2 tox -16%, TDP1 cell CPT 12µM*, TDP1 cell noCPT 26µM* and TDP1 block 4%.
Screening CC1(C(=O)NC2CCCC2)CCC(=O)N1CCCn1ccnc1 (stereo not drawn) returned TGFb SMAD3 inh -2%, HepG2 tox 1%, TDP1 cell CPT -12%, IL-1B inflam inh 31 and TDP1 cell noCPT -1%.
For CN(C)S(=O)(=O)c1ccc(C(=O)/C=C/c2cccnc2)cc1 the results were TGFb SMAD3 inh 2%, HepG2 tox -6%, TDP1 cell CPT 8.2µM*, IL-1B inflam inh -4, TDP1 cell noCPT 21µM* and TDP1 block -6%.
COc1ccc(C2CN=NC23CCCc2ccccc2C3=O)cc1 (stereo not drawn) was read as TGFb SMAD3 inh 0%, HepG2 tox -18%, TDP1 cell CPT inconclusive, IL-1B inflam inh 7, TDP1 cell noCPT 23µM* and TDP1 block 2%.
Screening COc1ccc(OC)c(CN2C(=O)c3ccccc3C2c2nnnn2-c2ccc3c(c2)OCCO3)c1 (stereo not drawn) returned TDP1 cell CPT 6.5µM*, IL-1B inflam inh 68 and TDP1 cell noCPT 5.8µM*.
COc1ccc(CCNC(=O)CSc2nc3c(sc(=S)n3-c3ccccc3)c(=O)[nH]2)cc1OC was read as TGFb SMAD3 inh -11%, HepG2 tox 4%, TDP1 cell CPT 9%, IL-1B inflam inh 20 and TDP1 cell noCPT -2%.
Screening CCOc1ccc(CNS(=O)(=O)c2ccc3[nH]c4c(c3c2)CCCC4)cc1OC returned TGFb SMAD3 inh inconclusive, HepG2 tox -11%, TDP1 cell CPT inconclusive, TDP1 cell noCPT 23µM* and TDP1 block 11%.
